Laboratory results taken from PubChem BioAssay AID651744 (Broad Institute, 2012).
Among all 5,600 compounds or so, about 3,100 (55%) were called active. Not shown: some 3% with an inconclusive outcome.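 How the source made its calls: active means mean loss of cell viability signal at or above a set limit, and enough replicates individually reaching it; inconclusive means meets only the mean limit or only the replicate share; inactive means meets neither condition.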 The set was probably picked from earlier hits. These entries were drawn from the full list.

Test: viability loss of mouse 3T3 cells – cell-based, cherry-pick, single point, set 2, cytotoxicity control, confirmation (AID 651744);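 further: 0% = median of neutral control wells and 100% = median of positive control wells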
Conditions: NIH/3T3 viability, CellTiter-Glo ATP luminescence, 90 h; at 24.9 µM; stronger effect = higher value

Structure (SMILES)	inhibition
C[C@H]1CN([C@@H](C)CO)C(=O)Cc2cc(NC(=O)Cc3cn(C)c4ccccc34)ccc2O[C@@H]1CN(C)Cc1ccc(C(F)(F)F)cc1	69.9% (active)
C[C@@H]1CCCCO[C@H](CN(C)C(=O)Nc2ccc(C(F)(F)F)cc2)[C@H](C)CN([C@H](C)CO)C(=O)c2cc(NC(=O)Nc3ccc(C(F)(F)F)cc3)ccc2O1	-27.4% (inactive)
COc1ccc(-c2ccc([C@H]3[C@H]4CN(C(=O)c5ccc6c(c5)OCO6)CCCCN4[C@H]3CO)cc2)cc1	67.5% (active)
OC[C@@H]1[C@H](c2ccc(C#CC3CC3)cc2)[C@@H]2CN(CCC(F)(F)F)CCCCN12	102% (active)
C[C@@H]1CN([C@@H](C)CO)C(=O)c2cc(C#CC3CCCCC3)cnc2O[C@H]1CN(C)S(=O)(=O)c1ccccc1	106% (active)
C[C@H](CO)N1C[C@H](C)[C@@H](CN(C)Cc2ccc(C(F)(F)F)cc2)OCCCC[C@H](C)Oc2ccc(NC(=O)C3CCCCC3)cc2C1=O	22.4% (inactive)
N#C[C@@H]1[C@@H](c2ccc(C#Cc3cccc(F)c3)cc2)[C@@H](CO)N1C(=O)C1CCC1	22.8% (inactive)
CC(C)CC#Cc1ccc2c(c1)O[C@H](CN(C)S(=O)(=O)c1cccc(F)c1)[C@@H](C)CN([C@@H](C)CO)S2(=O)=O	105% (active)
OC[C@H]1[C@H](c2ccc(-c3cccc(F)c3)cc2)[C@@H]2CN(Cc3cncnc3)CCCCN12	31.7% (active)
CC(C)(C)[S@@](=O)N1Cc2cc(C(=O)NCc3ccc4c(c3)OCO4)nc(-c3cccc(-c4ccccc4)c3)c2[C@H]1CCO	49% (active)
C[C@@H]1CN([C@@H](C)CO)S(=O)(=O)c2ccc(C#Cc3ccc(F)cc3)cc2O[C@H]1CN(C)S(C)(=O)=O	64.1% (active)
CN(C)C(=O)c1ccc(-c2ccc([C@@H]3[C@H](CO)N4CCCCN(S(C)(=O)=O)C[C@@H]34)cc2)cc1	6.63% (inactive)
N#C[C@@H]1[C@@H](c2ccccc2)[C@@H](CO)N1C(=O)Cc1ccccc1	17% (inactive)
C[C@@H]1CCCCO[C@H](CN(C)Cc2ccccc2)[C@@H](C)CN([C@@H](C)CO)C(=O)c2cc(NC(=O)Nc3ccc(F)cc3)ccc2O1	103% (active)
O=C(c1cccnc1)N1CCCCN2[C@@H](CO)[C@H](c3ccc(C#Cc4ccccc4)cc3)[C@@H]2C1	66.5% (active)
CCS(=O)(=O)N1CCCCN2[C@@H](CO)[C@@H](c3ccc(-c4ccccc4)cc3)[C@@H]2C1	49.5% (active)
Cc1ccc(S(=O)(=O)Nc2ccc3c(c2)C(=O)N([C@H](C)CO)C[C@H](C)[C@H](CN(C)Cc2ccc(Cl)c(Cl)c2)O3)cc1	104% (active)
CNC[C@@H]1Oc2cc(C#CCC3CCCC3)ccc2S(=O)(=O)N([C@H](C)CO)C[C@H]1C	105% (active)
C[C@@H]1CN([C@@H](C)CO)C(=O)Cc2cc(NC(=O)C3CCCCC3)ccc2O[C@@H]1CN(C)Cc1ccc(C(=O)Nc2ccccc2N)cc1	59.4% (active)
C[C@@H]1CN([C@@H](C)CO)C(=O)c2cc(NC(=O)Nc3cccc4ccccc34)ccc2O[C@H]1CN(C)Cc1ccc(Cl)c(Cl)c1	18.8% (inactive)
C[C@@H](O)C#Cc1ccc([C@@H]2[C@H](CO)N3CCCCN(S(=O)(=O)c4ccccc4)C[C@@H]23)cc1	3.32% (inactive)

Structure (SMILES)	inhibition
CCCNC(=O)N1[C@@H]2c3cccc(=O)n3C[C@H]1[C@H](CO)[C@H]2C(=O)NCC(F)(F)F	-10.7% (inactive)
Cc1ccc(S(=O)(=O)N(C)C[C@H]2OCCCC[C@H](C)Oc3ccc(NC(=O)Cc4ccccc4)cc3C(=O)N([C@@H](C)CO)C[C@@H]2C)cc1	-4.04% (inactive)
C[C@H]1CCCCO[C@@H](CN(C)C(=O)NC2CCCCC2)[C@@H](C)CN([C@@H](C)CO)C(=O)c2cc(NS(=O)(=O)c3ccc(Cl)cc3)ccc2O1	15.4% (inactive)
Cc1noc(C)c1S(=O)(=O)Nc1ccc2c(c1)C(=O)N([C@@H](C)CO)C[C@@H](C)[C@H](CN(C)S(=O)(=O)c1ccc(Cl)cc1)OCCCC[C@H](C)O2	-2.59% (inactive)
C[C@H](CO)N1C[C@H](C)[C@@H](CN(C)S(=O)(=O)c2ccc(F)cc2)Oc2cc(C3=CCCC3)ccc2S1(=O)=O	45.4% (active)
C[C@H](CO)N1C[C@H](C)[C@H](CN(C)Cc2ccc(C(F)(F)F)cc2)Oc2ccc(NS(=O)(=O)c3ccc(Cl)cc3)cc2C1=O	101% (active)
O=C(c1cccc(F)c1)N1CC[C@@H]2[C@@H](CO)Nc3ccc(C#Cc4cccc(F)c4)cc3[C@@H]21	105% (active)
Cc1ccc(-c2ccc3c(c2)O[C@H](CN(C)C)[C@@H](C)CN([C@H](C)CO)S3(=O)=O)cc1	25.3% (active)
COc1ccc(NC(=O)Nc2ccc3c(c2)C(=O)N([C@H](C)CO)C[C@@H](C)[C@H](CN(C)Cc2ccc(Cl)c(Cl)c2)OCCCC[C@@H](C)O3)cc1	-0.512% (inactive)
C[C@H]1CN([C@@H](C)CO)S(=O)(=O)c2ccc(C#CCN(C)C)cc2O[C@@H]1CN(C)Cc1ccc(F)cc1	105% (active)
C[C@@H]1CCCCO[C@H](CN(C)S(=O)(=O)c2ccc(Cl)cc2)[C@H](C)CN([C@@H](C)CO)C(=O)c2cc(NS(=O)(=O)c3cccs3)ccc2O1	-8.7% (inactive)
C[C@@H]1CCCCO[C@@H](CN(C)Cc2ccc(Cl)c(Cl)c2)[C@H](C)CN([C@H](C)CO)C(=O)c2cc(NC(=O)Nc3ccc(F)cc3)ccc2O1	1.24% (inactive)
O=C(Nc1ccc(-c2ccccc2)cc1)[C@H]1[C@H](CO)[C@H]2Cn3c(cccc3=O)[C@H]2N1CC1CC1	59.4% (active)
C[C@H](CO)N1C[C@H](C)[C@H](CN(C)S(=O)(=O)c2ccccc2)Oc2ncc(-c3cccc(C(F)(F)F)c3)cc2C1=O	41.1% (active)
COc1ccc(C#Cc2cnc3c(c2)C(=O)N([C@@H](C)CO)C[C@H](C)[C@@H](CN(C)C(C)=O)O3)cc1	45.4% (active)
C[C@@H]1CN([C@H](C)CO)C(=O)c2cccc(NC(=O)c3cnccn3)c2O[C@@H]1CN(C)Cc1ccc(C(=O)Nc2ccccc2N)cc1	68.5% (active)
CC(=O)NC[C@@H]1[C@@H](c2ccc(-c3ccccc3F)cc2)[C@@H](CO)N1C(=O)C1CC1	-15.5% (inactive)
C[C@H]1CN([C@@H](C)CO)C(=O)Cc2cc(NC(=O)Cc3cn(C)c4ccccc34)ccc2O[C@@H]1CN(C)Cc1ccccc1	18.1% (inactive)
COc1cccc(S(=O)(=O)N2CCCCN3[C@H](CO)[C@H](c4ccc(C#CC5CC5)cc4)[C@H]3C2)c1	104% (active)
C[C@@H]1CCCCO[C@@H](CN(C)Cc2ccccc2)[C@H](C)CN([C@H](C)CO)C(=O)c2cc(NC(=O)Nc3cccc4ccccc34)ccc2O1	105% (active)
